Measurements from PubChem BioAssay (EPA / NIEHS).
Records with an inconclusive call do not appear. Active and inactive are the calls of the source. The calls were made as follows: active = hit-call score of the fitted dose curve at least 0.9, where 1 is the maximum; inconclusive = response in the unintended direction; inactive = score below 0.9.

Test: CCTE_Harrill_HTTr_CellCount_MCF7: CCTE's Cell Proliferation Assessment for the High-Throughput Transcriptomics (HTTr) Platform, Harrill Lab (AID 2284012);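 also: cells exposed to compound for six hours; intended direction is loss of nuclei count meaning fewer cells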
Summary of the method: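 MCF7 cells exposed 6 hours to an eight-point dilution series; Hoechst-stained nuclei counted by high-content imaging. Bidirectional curve fitting against DMSO baseline.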
For `COc1ccccc1N`, the outcome was “inactive”. With `Brc1ccc(Br)cc1` the outcome was “inactive”. With `CC(C)=CC1C(C(=O)OCc2cccc(Oc3ccccc3)c2)C1(C)C` (stereo not given) the outcome was “inactive”. For `O=[N+]([O-])c1ccc(Cl)c([N+](=O)[O-])c1`, the outcome was “inactive”. With `Cc1cc(Cl)ccc1N` the outcome was “inactive”. In the case of `O=C(O)COc1cc(Cl)c(Cl)cc1Cl`, the outcome is reported as “inactive”. With `O=C1C=CC(=O)c2ccccc21` the AC50 was 76.2 µM (active). For `C[C@H]1C(=O)O[C@@H]2CCN3CC=C(COC(=O)[C@](C)(O)[C@]1(C)O)[C@H]23`, the outcome was “inactive”. In the case of `Clc1cnc(Oc2ccc(Oc3ncc(Cl)cc3Cl)cc2)c(Cl)c1`, the outcome is reported as “inactive”. With `N#CCCC(Br)(C#N)CBr` (stereo not given) the outcome was “inactive”.
